Results as given in PubChem BioAssay (NCI).
Compounds without any hit were thinned out: in the full panel of roughly 83,000, 20% have a hit.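 Note: values are percent growth. 100 is the growth of untreated cells, values between 100 and 0 indicate rising inhibition; between -100 and 0 indicates cell death.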 Values without a mark were called inactive. Calls of active or inactive are those of the source. How the source made its calls: active means growth percent below 10; inactive means the rest.

What was measured:
Assay in all cases: NCI-60 one-dose screen, 48 h (100 = growth as untreated, 0 = no growth, -100 = all killed)
Settings in all cases: 10 µM unless noted
NCI-H23 lung = tested on: NCI-H23 lung
NCI-H226 lung = tested on: NCI-H226 lung
NCI-H322M lung = tested on: NCI-H322M lung
HOP-62 NSCLC = tested on: HOP-62 NSCLC
NCI-H460 lung = tested on: NCI-H460 lung
HOP-92 NSCLC = tested on: HOP-92 NSCLC
NCI-H522 lung = tested on: NCI-H522 lung
A549/ATCC NSCLC = tested on: A549/ATCC NSCLC
786-0 renal = tested on: 786-0 renal
COLO 205 colon = tested on: COLO 205 colon
DU-145 prostate = tested on: DU-145 prostate
K-562 leukemia = tested on: K-562 leukemia
MALME-3M melanoma = tested on: MALME-3M melanoma
MDA-MB-231 breast = tested on: MDA-MB-231 breast
RXF 393 renal = tested on: RXF 393 renal
SF-268 CNS = tested on: SF-268 CNS
SF-539 CNS = tested on: SF-539 CNS
UACC-257 melanoma = tested on: UACC-257 melanoma
M14 melanoma = tested on: M14 melanoma
SF-295 CNS = tested on: SF-295 CNS

Structure (SMILES) | growth (NCI-H23 lung) [%] | growth (NCI-H226 lung) | growth (NCI-H322M lung) | growth (HOP-62 NSCLC) | growth (NCI-H460 lung) | growth (HOP-92 NSCLC) | growth (NCI-H522 lung) | growth (A549/ATCC NSCLC) [%] | growth (786-0 renal) [%] | growth (COLO 205 colon) | growth (DU-145 prostate) | growth (K-562 leukemia) | growth (MALME-3M melanoma) [%] | growth (MDA-MB-231 breast) | growth (RXF 393 renal) | growth (SF-268 CNS) [%] | growth (SF-539 CNS) | growth (UACC-257 melanoma) | growth (M14 melanoma) | growth (SF-295 CNS)
CCCNC(=S)N/N=C(\C)c1ccccn1 | 35.7 | 21.5% | 4.31% (active) | 44% | 17.7% | 37.2% | 56.4% | 31.7 | 20.4 | 20.8% | 34.3% | 17% | 24.3 | 41.1% | 10.4% | 38.7 | 24.2% | 12% | 6.11% (active) | 
Brc1ccccc1Cn1c(-c2cncs2)nc2ccccc21 | 85.4 | 70.5% | 86.6% | 76% | 80.8% | 0.748% (active) | 66.8% | 82.7 | 90.6 | 84.9% | 98.4% | 74.6% | 98 | 71.2% | 97.6% | 92.1 | 88.5% | 96% | 92.9% | 
NC(N)=N/N=C\c1ccc(OCc2ccccc2)cc1 | 84 | 46.4% | 93.4% | 62.8% | 96.4% | 40.2% | 77.3% | 82.8 | 81.7 | -62.8% (active) | 87.4% | 36% | 91.5 | 66.1% | -3.77% (active) |  | 87.7% | 90.4% | 81.5% | 99%
CCN(CC)CCNc1c(C)cc(CO)c(Cl)c1C | 102 | -23.6% (active) | 110% | 113% | 98.9% | 109% | 104% | 84.5 | 103 | 85.2% | 120% | 115% |  | 104% | 119% |  | 103% | 96.7% | 110% | 104%
NS(=O)(=O)c1ccc(N2N=C(c3ccc(Br)cc3)CC2c2cn(-c3ccccc3)nc2-c2ccc(Cl)cc2)cc1 (centres undefined) | 88.3 | 103% | 92.5% | 98.2% | 81.6% | 157% | 89.9% | 76.8 | 97.9 | 86.3% | 94.7% | 63% |  | 99% | 88.9% | 84.7 | 104% | 96.7% | 83.7% | 92.7%
CCOc1cccc(/C=N/NC(=O)Cc2ccc(Nc3ccnc(C(F)(F)F)c3)cc2)c1O | 39 | -1.59% (active) | 36.8% | 7.88% (active) | 0.302% (active) | 46.7% | 13.4% | 47.3 | 29 | 4.75% (active) | 33.2% |  | 34.3 | 26.8% | 51.1% | 18.2 | 17.4% | 21.9% | 3.19% (active) | 47.9%
COc1ccc2c(c1)N(CCO)C1=C(C(=O)OC1)C2c1cccc(Br)c1 (centres undefined) | 29.2 | -5.22% (active) | 29% | 29.4% | 2.07% (active) | 42.7% | -19.2% (active) | 16.4 | 21.4 | -47.2% (active) | -27.2% (active) | 13.6% |  | -10.6% (active) | 44.4% | 25 | -6.97% (active) | 60% | 8.81% (active) | -19.4% (active)
COc1cc(Cn2c(-c3ccccc3)cc3c2-c2oncc2CC3)cc(OC)c1OC | 48.4 | 51% | -13.2% (active) | 39% | 9.75% (active) | 28% | 5.31% (active) | 23.9 | 32.7 | 14.5% | -21.1% (active) | 11.8% |  | 47.1% | 9.54% (active) | 44.8 | -3.28% (active) | 58.8% | 21.9% | 
CC1=C(O)C(=O)C(c2c(C)cc(C)c(Br)c2C)=C(O)C1=O | 40.7 | 83.3% | 71.5% | 69.9% | 35.5% | 83.7% | 66.8% | 44.1 | 56.8 | 75.8% | 78.4% | 48.8% |  | 93.5% | 28.9% |  | 65.2% | 86.5% | 70.2% | 52.6%
CN=C1C=C/C(=N/N=c2/ccn(O)cc2C)C=C1C | 90 | 103% | 113% | 97.2% | 111% | 85.7% | 77.9% | 88.8 | 89.3 | 138% | 104% | 115% |  | 86.4% | 96.8% | 102 | 90.2% | 98.5% | 101% | 
O=C(O)c1ccccc1N=Cc1ccccc1 | 98 | 132% | 120% | 100% | 106% | 90.2% | 101% | 102 | 104 | 105% | 108% | 99.2% |  | 109% | 132% | 109 | 101% | 113% | 109% | 
CCc1ccc2c(c1)N(CCO)C1=C(C(=O)OC1)C2c1cccc(Cl)c1 (centres undefined) | 38.8 | 32.4% | 39.4% | 31.7% | 10.8% | 93.4% | -22% (active) | 26.6 | 32.8 | 2.49% (active) | 11.3% | 13.3% |  | 30.8% | 10.1% | 44.9 | -12.6% (active) | 62.2% | 4.38% (active) | -15.6% (active)
COc1ccc(C2C3=C(COC3=O)N(CCO)c3cc(OC)c(OC)cc32)cc1 (centres undefined) | 106 | 101% | 104% | 95.7% | 105% | 86.9% | 92.8% | 108 | 96.3 | 110% | 113% | 82.5% |  | 112% | 114% | 101 | 105% | 116% | 108% | 110%
O=C(Nc1ccccc1Cl)Oc1ccc2ccccc2c1 | 91.3 | 88.2% | 109% | 92.9% | 102% | 101% | 79.6% | 94.9 | 90.9 | 118% | 107% | 85.3% |  | 88.7% | 99.6% | 101 | 92.5% | 93.5% | 101% | 
COc1cc(OC)cc(-c2n/c(=C\c3c(O)[nH]c4ccc(Cl)cc34)cc3c2=Nc2ccccc2-3)c1 | 34 | 84.3% | 93.2% | 72.5% | 43.3% | 92.6% | 60.7% | 58.5 | 39.3 | 90.5% | 18.4% | 28% |  | 64.5% | 76.8% | 52.8 | 104% | 108% | 86% | 
CN(C)c1ccc(C(c2ccccc2)c2ccc(N(C)C)cc2)cc1 | 79.1 | 95.2% | 128% | 104% | 99% | 63.4% | 88.3% | 91.8 | 97.5 | 111% | 101% | 73.4% |  | 98.5% | 107% | 89.9 | 112% | 98.1% | 93% | 
CCCCCCCCCCC(C(O)c1ccccc1)N1CCCCC1 (centres undefined) | 49.6 | 33.6% | 45.8% | -75.3% (active) | -74.5% (active) | -14.8% (active) | 18% | 47.3 | 29 | -76.3% (active) | 64.5% | 3.31% (active) |  | 9.66% (active) | -22.3% (active) | 68.4 | 27.3% | -1.19% (active) | -63.8% (active) | 
